Records with an inconclusive call do not appear. Activity calls are given as the source filed them. Unless noted, calls follow the shape of the full dose curve.
Tests used:
[1] = qHTS assay to identify small molecule antagonists of the sonic hedgehog signaling (Shh) pathway (AID 1259369); also: nearly all actives have a fitted effect of over 45% in size; also: potency is read from the fitted curve at half-maximal effect
Summary of the method: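 Luminescence readout: firefly Luc under Gli1 response element in 3T3Gli1-Luc cells (NIH/3T3 clone). Antagonist mode, stimulation by conditioned medium; compound exposure 24hr at 37 C, 5% CO2.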

[2] = qHTS assay to identify small molecule agonists of the androgen receptor (AR) signaling pathway in the presence of an antagonist - cell viability counter screen (AID 1259379; active = well fitted curve in the direction sought with a large enough effect in the repeat runs; an effect the other way counts as inactive or inconclusive;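 also: MDA-kb2 human breast cancer cells carrying an MMTV luciferase reporter; series mostly up to about 92 µM; nearly all actives have a fitted effect of over 25% in size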)
Summary of the method: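 Viability counter screen: CellTiter-Fluor fluorescence, measured in the same wells as the luciferase read-out. MDA-kb2 cells, 3,000/well, with nilutamide at 3.0uM final and compounds at 15 concentrations, 16 hr at 37C, 0% CO2.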

[3] = qHTS assay to identify small molecule agonists of the estrogen receptor beta (ER-beta) signaling pathway - cell viability counter screen (AID 1259380; active = well fitted curve in the direction sought with a large enough effect in the repeat runs; an effect the other way counts as inactive or inconclusive; also: nearly all actives have a fitted effect of over 30% in size)
Summary of the method: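 Luminescence read-out (CellTiter-Glo, 30 min, room temp) taken in the same wells as the beta-lactamase reporter assay; ER-beta-UAS-bla HEK293T cells exposed to DMSO-dissolved compounds for 16 hr at 37C in 2% charcoal-stripped FBS medium.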

[4] = qHTS assay to identify small molecule antagonists of the estrogen receptor beta (ER-beta) signaling pathway - cell viability counter screen (AID 1259382; active = well fitted curve in the direction sought with a large enough effect in the repeat runs; an effect the other way counts as inactive or inconclusive;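 also: HEK293T cells carrying ER-beta-UAS-bla reporter stimulated with estradiol; series mostly up to about 92 µM; nearly all actives have a fitted effect of over 55% in size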)
Summary of the method: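 Luminescent ATP read-out (CellTiter-Glo, 30 min, RT) taken in the same wells as the bla reporter assay. HEK293T ER-beta-UAS-bla cells in 2% charcoal-stripped FBS were exposed to compounds with 1nM E2 for 16 hr at 37C.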

[5] = target: Estrogen receptor (Homo sapiens) (UniProt P03372); assay: qHTS assay to identify small molecule agonists of the estrogen receptor alpha (ER-alpha) signaling pathway in the presence of an antagonist (AID 1259383); also: top concentration of the series differs between compounds; nearly all actives have a fitted effect of over 15% in size
Chain of Estrogen receptor (Homo sapiens) (P03372 whole entry, looked up): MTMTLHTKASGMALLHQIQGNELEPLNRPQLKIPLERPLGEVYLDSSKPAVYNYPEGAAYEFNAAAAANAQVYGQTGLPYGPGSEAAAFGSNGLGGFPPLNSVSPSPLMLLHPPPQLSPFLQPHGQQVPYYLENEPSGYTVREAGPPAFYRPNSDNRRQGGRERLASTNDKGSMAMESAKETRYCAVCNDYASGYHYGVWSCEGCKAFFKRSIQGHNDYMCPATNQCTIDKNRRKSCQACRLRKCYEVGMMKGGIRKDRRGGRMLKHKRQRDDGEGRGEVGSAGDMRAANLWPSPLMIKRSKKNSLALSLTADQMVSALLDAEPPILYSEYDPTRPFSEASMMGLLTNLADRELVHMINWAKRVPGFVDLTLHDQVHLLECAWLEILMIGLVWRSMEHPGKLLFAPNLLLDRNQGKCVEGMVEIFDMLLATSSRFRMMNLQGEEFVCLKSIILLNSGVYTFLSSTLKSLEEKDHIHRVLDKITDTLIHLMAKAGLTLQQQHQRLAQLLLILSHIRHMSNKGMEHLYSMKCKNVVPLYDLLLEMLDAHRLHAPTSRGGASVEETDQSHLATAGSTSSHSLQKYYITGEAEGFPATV
Summary of the method: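 Luciferase luminescence (ONE-Glo, 30min at room temperature) measured in VM7Luc4E2 cells after 22hr compound exposure at 15 concentrations, with 10.0nM ICI-182,780 final present; cells express endogenous ER-alpha and carry four EREs upstream of luciferase.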

[6] = qHTS assay to identify small molecule agonists or antagonists of the thyroid stimulating hormone receptor (TSHR) signaling pathway - wild type cell line counter screen (AID 1259384)
Summary of the method: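 Counter screen in untransfected Hek293: compounds (15-point titration, triplicate) plus phosphodiesterase inhibitor Ro20-1724 added after 18 h plating; 30 min RT. Intracellular cAMP via competitive d2/cryptate immunoassay, 1 h incubation.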

[7] = target: Estrogen receptor beta (Homo sapiens) (UniProt Q92731); assay: qHTS assay to identify small molecule agonists of the estrogen receptor beta (ER-beta) signaling pathway (AID 1259377; active = well fitted activation curve with a large enough effect in the signal ratio in the repeat runs, not every such curve was filed as active; the % refers to the signal ratio)
Chain of Estrogen receptor beta (Homo sapiens) (Q92731 whole entry, looked up): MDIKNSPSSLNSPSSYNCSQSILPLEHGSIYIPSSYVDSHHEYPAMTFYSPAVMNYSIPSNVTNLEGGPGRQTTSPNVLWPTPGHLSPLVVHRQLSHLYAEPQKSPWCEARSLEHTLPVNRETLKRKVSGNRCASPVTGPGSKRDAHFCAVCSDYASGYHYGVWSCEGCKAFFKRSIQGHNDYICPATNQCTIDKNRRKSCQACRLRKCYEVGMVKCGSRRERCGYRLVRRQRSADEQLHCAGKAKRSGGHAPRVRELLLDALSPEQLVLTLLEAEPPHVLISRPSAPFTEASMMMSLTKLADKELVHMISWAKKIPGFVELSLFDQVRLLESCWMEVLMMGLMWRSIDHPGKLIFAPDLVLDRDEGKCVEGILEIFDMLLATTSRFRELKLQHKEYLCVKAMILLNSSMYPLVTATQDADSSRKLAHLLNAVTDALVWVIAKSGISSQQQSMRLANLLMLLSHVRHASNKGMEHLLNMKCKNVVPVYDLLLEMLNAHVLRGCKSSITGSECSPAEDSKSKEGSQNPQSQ
Summary of the method: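 Ratiometric beta-lactamase FRET read-out came after 2 h substrate loading at room temperature. It followed 16 h compound treatment at 37C of GripTite HEK293T cells carrying a UAS-bla reporter, plated in 2% charcoal-stripped FBS medium.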

[8] = target: Androgen receptor (Homo sapiens) (UniProt P10275); assay: qHTS assay to identify small molecule agonists of the androgen receptor (AR) signaling pathway in the presence of an antagonist (AID 1259381); also: nearly all actives have a fitted effect of over 15% in size; also: potency is read from the fitted curve at half-maximal effect
Chain of Androgen receptor (Homo sapiens) (P10275 whole entry, looked up): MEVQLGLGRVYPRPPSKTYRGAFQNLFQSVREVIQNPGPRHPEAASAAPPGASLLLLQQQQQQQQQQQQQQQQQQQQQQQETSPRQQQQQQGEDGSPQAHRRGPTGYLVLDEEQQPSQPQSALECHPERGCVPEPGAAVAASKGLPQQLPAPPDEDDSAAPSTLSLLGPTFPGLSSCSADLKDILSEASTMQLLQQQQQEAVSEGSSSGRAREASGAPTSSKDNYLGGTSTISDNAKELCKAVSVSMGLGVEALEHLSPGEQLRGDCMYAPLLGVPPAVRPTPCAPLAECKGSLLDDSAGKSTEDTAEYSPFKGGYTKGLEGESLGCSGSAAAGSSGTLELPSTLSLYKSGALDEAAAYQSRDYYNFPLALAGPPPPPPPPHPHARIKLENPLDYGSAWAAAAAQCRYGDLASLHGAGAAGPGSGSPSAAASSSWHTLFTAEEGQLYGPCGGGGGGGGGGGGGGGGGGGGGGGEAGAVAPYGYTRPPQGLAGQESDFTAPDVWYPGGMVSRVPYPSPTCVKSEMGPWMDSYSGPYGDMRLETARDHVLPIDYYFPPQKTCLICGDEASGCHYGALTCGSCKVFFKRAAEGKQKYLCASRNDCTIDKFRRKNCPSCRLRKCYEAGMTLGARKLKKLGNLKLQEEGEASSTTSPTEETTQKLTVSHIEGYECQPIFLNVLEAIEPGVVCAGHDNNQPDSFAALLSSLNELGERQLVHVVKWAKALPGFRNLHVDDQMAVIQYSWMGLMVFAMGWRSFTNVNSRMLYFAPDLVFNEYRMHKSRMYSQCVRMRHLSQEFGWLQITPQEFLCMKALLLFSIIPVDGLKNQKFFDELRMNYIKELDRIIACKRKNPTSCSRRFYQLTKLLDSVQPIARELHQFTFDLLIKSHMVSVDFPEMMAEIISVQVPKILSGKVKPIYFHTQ
Summary of the method: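 Luciferase read-out (ONE-Glo, 30min room temperature) in MDA-kb2 MMTV-reporter cells; agonist mode run in presence of AR antagonist nilutamide, 3.0uM final. Compounds tested as 15-point series, 16hr exposure at 37C, 0% CO2.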

[9] = target: Thyrotropin receptor (Homo sapiens) (UniProt P16473); assay: qHTS assay to identify small molecule antagonists of the thyroid stimulating hormone receptor (TSHR) signaling pathway (AID 1259385); also: nearly all actives have a fitted effect of over 20% in size
Chain of Thyrotropin receptor (Homo sapiens) (P16473 whole entry, looked up): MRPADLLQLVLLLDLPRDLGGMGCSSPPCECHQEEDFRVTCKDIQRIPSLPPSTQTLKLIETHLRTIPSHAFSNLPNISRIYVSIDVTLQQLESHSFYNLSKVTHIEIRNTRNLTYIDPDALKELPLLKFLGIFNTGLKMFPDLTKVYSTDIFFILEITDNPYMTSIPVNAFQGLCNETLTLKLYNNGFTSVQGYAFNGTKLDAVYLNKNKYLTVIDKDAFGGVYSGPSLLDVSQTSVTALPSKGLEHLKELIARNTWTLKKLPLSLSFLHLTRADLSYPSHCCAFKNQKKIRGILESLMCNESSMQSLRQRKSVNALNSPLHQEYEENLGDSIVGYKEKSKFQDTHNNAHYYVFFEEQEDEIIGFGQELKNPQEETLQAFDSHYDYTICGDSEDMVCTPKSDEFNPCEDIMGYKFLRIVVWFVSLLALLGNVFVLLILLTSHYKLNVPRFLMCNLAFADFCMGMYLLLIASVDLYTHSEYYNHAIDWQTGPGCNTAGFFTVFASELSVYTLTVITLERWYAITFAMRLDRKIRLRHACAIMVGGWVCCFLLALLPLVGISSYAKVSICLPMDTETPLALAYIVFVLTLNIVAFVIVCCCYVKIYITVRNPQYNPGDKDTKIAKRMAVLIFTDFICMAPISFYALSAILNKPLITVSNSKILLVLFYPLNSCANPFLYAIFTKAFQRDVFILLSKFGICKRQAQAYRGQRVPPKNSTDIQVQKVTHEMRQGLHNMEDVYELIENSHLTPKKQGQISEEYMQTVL
Summary of the method: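 Antagonist mode: compound-treated TSHR-expressing HEK293 cells were stimulated with 1.5 ng/mL TSH (final) in presence of Ro20-1724 for 30 min at RT. HTRF cAMP detection after 1 h; each compound tested at 15 concentrations, triplicate.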

[10] = target: Estrogen receptor beta (Homo sapiens) (UniProt Q92731); assay: qHTS assay to identify small molecule antagonists of the estrogen receptor beta (ER-beta) signaling pathway (AID 1259378; active = well fitted inhibition curve with a large enough effect in the signal ratio in the repeat runs, not every such curve was filed as active; the % refers to the signal ratio)
Summary of the method: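 Antagonist mode: compounds added to beta-lactamase reporter HEK293T ER-beta-UAS cells stimulated with E2 (1nM final), 16 hr at 37C. LiveBLAzer B/G FRET substrate, 2 hours room temperature, fluorescence read-out.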
% is scaled to controls: 0 for no effect and ±100 for the full control effect.

CCCCCCCCCCCCCCCCCCO
inactive: Potency [1] | Potency [2] | Potency [3] | outcome [4] | outcome [5] | outcome [6]

c1ccc(CCc2ccccc2)cc1
inactive: Potency [1] | Potency [7] | Potency [2] | outcome [4] | outcome [6]

CC(C)NNC(=O)c1ccncc1
inactive: Potency [1] | Potency [2] | Potency [3] | Potency [8] | outcome [4] | outcome [6] | outcome [9]

CCCCN1C=CN(C)C1
inactive: activity change, negative = inhibition [1] 0.745% [at 19 µM] | activity change, negative = cytotoxicity [2] 0.886% [at 19 µM] | activity change, negative = cytotoxicity [3] 2.46% [at 19 µM] | activity change, negative = cytotoxicity [4] -4.66% [at 19 µM] | activation [5] 0.706% [at 19 µM] | cAMP activity change [6] -4.22% [at 18.9 µM]

Nc1ccn([C@@H]2O[C@H](CO)[C@@H](O)C2(F)F)c(=O)n1
inactive: Potency [1] | Potency [7] | Potency [2] | outcome [4] | outcome [5] | outcome [6]

CC(CO)(CO)[N+](=O)[O-]
inactive: Potency [1] | Potency [10] | Potency [2] | outcome [4] | outcome [5] | outcome [6] | outcome [9]

CN(C)CCN(C)CCN(C)C
inactive: Potency [1] | Potency [2] | Potency [3] | outcome [4] | outcome [5] | outcome [6]

C[N+]1(C)[C@@H]2CC(OC(=O)[C@H](CO)c3ccccc3)C[C@H]1[C@@H]1O[C@@H]12 (stereo partly drawn)
inactive: Potency [1] | Potency [2] | Potency [3] | outcome [4] | outcome [5] | outcome [6] | outcome [9]

CO[C@@]1(NC(=O)CSC[C@@H](N)C(=O)O)C(=O)N2C(C(=O)O)=C(CSc3nnnn3C)CS[C@@H]21
inactive: Potency [1] | Potency [2] | Potency [3] | Potency [8] | outcome [4] | outcome [5] | outcome [6] | outcome [9]

CC1=NN(c2cccc(S(=O)(=O)O)c2)C(=O)C1
inactive: Potency [1] | Potency [2] | Potency [3] | Potency [8] | outcome [4] | outcome [5] | outcome [6] | outcome [9]

O=C(O)CCCC[P+](c1ccccc1)(c1ccccc1)c1ccccc1
inactive: Potency [1] | Potency [2] | Potency [3] | outcome [4] | outcome [5] | outcome [6]

CCCC[N+](C)(CCCC)CCCC
inactive: Potency [1] | Potency [7] | Potency [2] | outcome [4] | outcome [5] | outcome [6] | outcome [9]

CCC1C(=O)OCC1Cc1cncn1C (stereo not drawn)
inactive: Potency [1] | Potency [2] | Potency [3] | outcome [4] | outcome [5] | outcome [6]

FB(F)F
inactive: Potency [1] | Potency [2] | Potency [3] | outcome [4] | outcome [5] | outcome [6] | outcome [9]

CCCCS(=O)(=O)N[C@@H](Cc1ccc(OCCCCC2CCNCC2)cc1)C(=O)O
inactive: Potency [1] | Potency [2] | Potency [3] | Potency [8] | outcome [4] | outcome [5] | outcome [6] | outcome [9]

NCCCC[C@H](N[C@@H](CCc1ccccc1)C(=O)O)C(=O)N1CCC[C@H]1C(=O)O
inactive: Potency [1] | Potency [2] | Potency [3] | outcome [4]

C[N+]1(C)CCCC(OC(=O)C(O)(c2ccccc2)c2ccccc2)C1 (stereo not drawn)
inactive: Potency [1] | Potency [2] | Potency [3] | outcome [4] | outcome [5]

CC(=O)N[C@H]1[C@H]([C@H](O)[C@H](O)CO)OC(C(=O)O)=C[C@@H]1N=C(N)N
inactive: Potency [1] | Potency [2] | Potency [3] | Potency [8] | outcome [4] | outcome [5] | outcome [6] | outcome [9]

C[C@@H]1C[C@H]2[C@@H]3C[C@H](F)C4=CC(=O)C(Cl)=C[C@]4(C)[C@@]3(F)[C@@H](O)C[C@]2(C)[C@@]1(O)C(=O)CO
inactive: Potency [2] | Potency [3] | outcome [4] | outcome [5] | outcome [6] | outcome [9]
active: Potency [1] 18.8 µM | Potency [8] 0.0047 µM

CNC(=O)Nc1ccc(Cl)c(Cl)c1
inactive: Potency [1] | Potency [10] | Potency [2] | Potency [8] | outcome [4] | outcome [5] | outcome [6] | outcome [9]

CO[Si](C)(OC)c1ccccc1
inactive: Potency [1] | Potency [2] | Potency [3] | outcome [4] | outcome [5] | outcome [6]

CCN(Cc1ccccc1)c1ccccc1
active: Potency [1] 48 µM
inactive: Potency [7] | Potency [8] | outcome [4] | outcome [5] | outcome [6]

CN(C)C(=O)Oc1ccc[n+](C)c1
inactive: Potency [1] | Potency [2] | Potency [3] | outcome [4] | outcome [5] | outcome [6] | outcome [9]

N[C@@H](CCC(=O)O)C(=O)O
inactive: Potency [1] | Potency [2] | Potency [3] | outcome [4] | outcome [5] | outcome [6] | outcome [9]

CC12CCC(C(=O)C1=O)C2(C)C (stereo not drawn)
inactive: Potency [1] | Potency [2] | Potency [3] | outcome [4]

Reference: PubChem BioAssay (Tox21)
